The source of these data is PubChem BioAssay (EPA / NIEHS).

Several values for one entry are separate records, joined by “and”; a condition that tells them apart may be missing. Equal values may be shown once. The source holds several records for some structures; these can differ, active in one and inactive in another. Activity calls are given as the source filed them. How the source made its calls: active means hit-call score of the fitted dose curve at least 0.9, where 1 is the maximum; inactive means score below 0.9.

Usually AC50 stands for the midpoint of the concentration-response curve, whichever way the signal moves.

Assay [1] is described as follows: ATG_CRE_CIS: Attagene CIS-FACTORIAL HepG2 Assay for human cAMP Responsive Element (CRE) binding protein 3 (AID 2282926). The settings on record: HepG2 CRE cis-reporter, Attagene multiplexed mRNA; actives raise or lower the signal. Put shortly:
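HepG2 cells transiently transfected with a multiplexed reporter library (CRE-driven unit among them) were dosed for 24 h. Reporter mRNA was quantified by RT-PCR, fluorescent labelling, HpaI digestion and capillary electrophoresis, with bidirectional fitting against DMSO baseline.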

Assay [2] has as its target CCAAT/enhancer-binding protein beta (Homo sapiens) (UniProt P17676). In words: ATG_C_EBP_CIS: Attagene CIS-FACTORIAL HepG2 Assay for human CCAAT/Enhancer Binding Protein (C/EBP) beta (AID 2282927). The settings on record: HepG2 Attagene cis-factorial transcription factor reporter; actives raise or lower the signal. Put shortly:
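Following a 24 h incubation with test chemical, transfected HepG2 cells yielded RNA whose reporter transcripts were quantified by RT-PCR and fluorescent capillary electrophoresis, with DMSO serving as baseline for bidirectional fitting.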

Assay [3] in a line: ATG_CMV_CIS: Attagene CIS-FACTORIAL HepG2 Assay for human CMV (Internal Marker) (AID 2282928).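 Further: endpoint acts as a background internal control marker rather than a target.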 The settings on record: HepG2 CMV promoter reporter, transcription factor profiling; actives raise or lower the signal. A digest of the protocol:
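HepG2 cells transiently transfected with multiple cis-regulated reporter units; 24 h compound exposure. Reporter mRNA quantified by RT-PCR, 6-FAM primer-extension labeling, HpaI digestion and capillary electrophoresis; bidirectional fitting against DMSO baseline.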

The nature of assay [4]: ATG_DR4_LXR_CIS: Attagene CIS-FACTORIAL HepG2 Assay for human Liver X Receptor (LXR), DR4 submotif (AID 2282929). The settings on record: HepG2 Attagene DR4 cis-reporter, mRNA transcription; actives raise or lower the signal. Put shortly: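 HepG2 cells were transiently transfected with multiple cis-regulated reporter units and dosed for 24 hours. The DR4 reporter mRNA was quantified by RT-PCR, 6-FAM labelling and capillary electrophoresis. Bidirectional fits used DMSO as baseline.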

Assay [5] addresses Aryl hydrocarbon receptor (Homo sapiens) (UniProt P35869). In words: ATG_Ahr_CIS: Attagene CIS-FACTORIAL HepG2 Assay for human Aryl Hydrocarbon Receptor (Ahr) (AID 2282930). The settings on record: HepG2 AhR cis-factorial reporter transcription; actives raise or lower the signal. Put shortly:
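Values derive from bidirectional fitting against DMSO negative control. Underlying signal: cis-element reporter mRNA in transiently transfected HepG2, harvested 24 h post-dose and measured by RT-PCR plus capillary electrophoresis.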

Assay [6] is described as follows: ATG_AP_1_CIS: Attagene CIS-FACTORIAL HepG2 Assay for human Activator Protein 1 (AP-1) (AID 2282931). The settings on record: HepG2 Attagene cis-factorial AP-1 reporter mRNA; actives raise or lower the signal. A digest of the protocol: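 HepG2 cells transiently transfected with cis-element-driven reporter transcription units, dosed for 24 hours. Reporter mRNA measured by RT-PCR, 6-FAM labelling, HpaI digestion and capillary electrophoresis. Bidirectional fitting against DMSO baseline.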

The nature of assay [7]: ATG_AP_2_CIS: Attagene CIS-FACTORIAL HepG2 Assay for human Activator Protein 2 (AP-2) (AID 2282932). The settings on record: HepG2 AP-2 cis-reporter, Attagene transcription factor profiling; actives raise or lower the signal. Put shortly:
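Bidirectional curve fitting against DMSO was applied to reporter mRNA signals from HepG2 cells 24 h after dosing. Cis-promoter reporter units, transiently transfected, were read by RT-PCR plus capillary electrophoresis.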

Assay [8] can be described thus: ATG_BRE_CIS: Attagene CIS-FACTORIAL HepG2 Assay for human Bone Morphogenetic Protein (BMP) Response Element (BRE) (AID 2282933). The settings on record: HepG2 BMP response element reporter, Attagene transcription factor profiling; actives raise or lower the signal. A digest of the protocol:
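After a 24 h chemical treatment, transiently transfected HepG2 cells were lysed for RNA; reporter transcripts were quantified by fluorescent RT-PCR and capillary electrophoresis, normalised to DMSO.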

Assay [9] deals with Retinoic acid receptor alpha (Homo sapiens) (UniProt P10276). In words: ATG_DR5_RAR_CIS: Attagene CIS-FACTORIAL HepG2 Assay for human Retinoic Acid Receptor Alpha (RARE), DR5 submotif (AID 2282934).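 On AC50: reporter responds to endogenous RAR alpha beta and gamma in HepG2 not RARA alone.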 The settings on record: HepG2 Attagene cis-factorial RARE DR5 reporter, mRNA; actives raise or lower the signal. A digest of the protocol: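 Endpoint fitted in both directions relative to DMSO as negative control. It reflects DR5 cis-element reporter mRNA induction in transiently transfected HepG2 cells, measured 24 h after dosing through RT-PCR and fluorescent capillary electrophoresis.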
Chain of Retinoic acid receptor alpha (Homo sapiens) (P10276 whole entry, looked up): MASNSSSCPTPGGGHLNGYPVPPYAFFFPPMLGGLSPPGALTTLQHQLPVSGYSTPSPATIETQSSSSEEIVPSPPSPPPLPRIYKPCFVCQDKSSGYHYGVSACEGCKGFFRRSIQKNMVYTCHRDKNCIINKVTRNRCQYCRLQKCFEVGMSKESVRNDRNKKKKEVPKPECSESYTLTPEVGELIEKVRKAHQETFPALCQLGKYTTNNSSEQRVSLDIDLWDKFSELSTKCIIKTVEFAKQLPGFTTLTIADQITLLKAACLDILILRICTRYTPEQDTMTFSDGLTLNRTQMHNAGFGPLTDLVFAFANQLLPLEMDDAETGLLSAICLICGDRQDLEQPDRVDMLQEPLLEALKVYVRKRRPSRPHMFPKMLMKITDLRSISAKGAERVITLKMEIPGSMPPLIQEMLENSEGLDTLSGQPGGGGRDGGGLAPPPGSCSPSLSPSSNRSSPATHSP

Assay [10] concerns the target Transcription factor E2F1 (Homo sapiens) (UniProt Q01094). The assay is described as follows: ATG_E2F_CIS: Attagene CIS-FACTORIAL HepG2 Assay for human E2F Transcription Factor 1 (AID 2282935). The settings on record: HepG2 Attagene cis-reporter, E2F reporter RNA transcripts; actives raise or lower the signal. A digest of the protocol:
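Multiplexed cis-reporter assay: HepG2, transient transfection, 24 h dosing, mRNA quantitation by labeled RT-PCR and CE.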

Chain of Transcription factor E2F1 (Homo sapiens) (Q01094 whole entry, looked up): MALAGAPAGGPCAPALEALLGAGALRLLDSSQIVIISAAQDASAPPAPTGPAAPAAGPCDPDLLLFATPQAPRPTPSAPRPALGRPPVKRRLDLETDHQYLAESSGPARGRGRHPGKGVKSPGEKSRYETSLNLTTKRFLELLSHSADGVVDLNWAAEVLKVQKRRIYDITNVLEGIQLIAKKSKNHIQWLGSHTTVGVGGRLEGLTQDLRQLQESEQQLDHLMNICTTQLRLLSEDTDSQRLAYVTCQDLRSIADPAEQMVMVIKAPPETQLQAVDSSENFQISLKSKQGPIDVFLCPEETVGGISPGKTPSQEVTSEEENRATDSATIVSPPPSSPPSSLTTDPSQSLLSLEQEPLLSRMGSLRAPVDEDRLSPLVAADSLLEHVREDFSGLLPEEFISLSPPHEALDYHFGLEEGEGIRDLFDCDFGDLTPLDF
Chain of CCAAT/enhancer-binding protein beta (Homo sapiens) (P17676 whole entry, looked up): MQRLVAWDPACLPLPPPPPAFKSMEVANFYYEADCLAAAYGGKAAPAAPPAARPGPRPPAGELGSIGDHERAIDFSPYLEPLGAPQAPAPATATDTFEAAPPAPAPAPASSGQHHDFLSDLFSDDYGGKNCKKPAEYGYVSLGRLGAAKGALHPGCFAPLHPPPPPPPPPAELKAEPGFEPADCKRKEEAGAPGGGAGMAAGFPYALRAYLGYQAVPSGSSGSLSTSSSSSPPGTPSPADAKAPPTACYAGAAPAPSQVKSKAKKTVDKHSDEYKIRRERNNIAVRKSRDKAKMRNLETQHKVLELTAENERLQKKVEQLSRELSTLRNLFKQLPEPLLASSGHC
Chain of Aryl hydrocarbon receptor (Homo sapiens) (P35869 whole entry, looked up): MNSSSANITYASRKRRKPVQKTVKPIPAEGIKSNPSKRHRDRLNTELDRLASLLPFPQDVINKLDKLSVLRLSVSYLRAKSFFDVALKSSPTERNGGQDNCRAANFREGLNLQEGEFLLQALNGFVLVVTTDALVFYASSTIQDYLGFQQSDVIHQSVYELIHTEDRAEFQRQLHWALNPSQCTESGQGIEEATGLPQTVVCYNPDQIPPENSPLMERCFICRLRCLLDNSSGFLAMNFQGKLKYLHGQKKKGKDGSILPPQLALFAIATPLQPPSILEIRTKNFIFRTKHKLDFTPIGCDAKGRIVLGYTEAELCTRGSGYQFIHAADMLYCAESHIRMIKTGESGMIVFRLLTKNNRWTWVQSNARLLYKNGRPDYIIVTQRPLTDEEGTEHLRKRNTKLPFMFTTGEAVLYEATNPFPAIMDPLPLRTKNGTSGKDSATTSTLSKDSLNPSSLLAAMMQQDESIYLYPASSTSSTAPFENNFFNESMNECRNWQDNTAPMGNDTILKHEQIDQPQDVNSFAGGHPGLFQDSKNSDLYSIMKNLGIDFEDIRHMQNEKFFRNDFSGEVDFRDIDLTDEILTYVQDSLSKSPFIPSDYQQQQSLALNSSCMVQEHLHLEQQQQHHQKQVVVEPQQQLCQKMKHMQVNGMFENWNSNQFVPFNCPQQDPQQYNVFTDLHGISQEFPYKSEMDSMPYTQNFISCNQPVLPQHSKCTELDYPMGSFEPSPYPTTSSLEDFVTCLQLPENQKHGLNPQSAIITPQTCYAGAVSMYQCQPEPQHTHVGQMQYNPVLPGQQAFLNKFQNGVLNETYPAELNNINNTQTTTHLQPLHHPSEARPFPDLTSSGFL

On to `CC[C@H](NC(=O)c1cc(F)ccc1NS(=O)(=O)c1cccc2cccnc12)c1ccccc1`, for which the outcome in assay [1], in assay [2], in assay [3], in [4], in assay [5] and in assay [6] was inactive. Further, the compound was called inactive in assay [7], in assay [8], in assay [9] and in [10].

As to `CCN(Cc1cccc(S(=O)(=O)O)c1)c1ccc(C(=C2C=CC(=[N+](CC)Cc3cccc(S(=O)(=O)O)c3)C=C2)c2ccccc2S(=O)(=O)[O-])cc1`, the outcome in assay [1], in assay [2], in assay [3], in assay [4], in [5] and in assay [6] was inactive. Also, the compound was called inactive in assay [7], in assay [8], in [9] and in [10].

For `CC(C)(c1cc(Br)c(O)c(Br)c1)c1cc(Br)c(O)c(Br)c1`, the AC50 is 46 µM (active) and 44.2 µM (active) in [1]; 53.3 µM (active) and 58.5 µM (active) in [3]; 12.5 µM (active) and 13.9 µM (active) in assay [4]; 58.4 µM (active) and 53.2 µM (active) in [6]; 55.8 µM (active) in assay [7]; 46.6 µM (active) in [8]. Also, the AC50 in assay [9] was 25.6 µM (active) and 14.2 µM (active). In addition, the result in assay [2], in assay [7], in assay [8] and in [10] was inactive.

Consider `COCC(C)OCC(C)OCC(C)O` (stereo not given), for which the result in [1], in [2], in assay [3], in assay [4], in [5] and in assay [6] was inactive. In addition, the compound was classed as inactive in assay [7], in [8], in assay [9] and in [10].

Take `Cc1occc1C(=O)Nc1ccc(C(=O)N2CCC(F)(F)/C(=C\C(=O)N3CCC(N4CCCCC4)CC3)c3ccccc32)cc1`: the call in assay [1], in assay [2], in [3], in [6], in assay [7] and in assay [9] was inactive. For the same compound, the outcome in [10] was inactive. Besides, the AC50 in assay [4] is 50.3 µM (active); in [5], 12.3 µM (active); in assay [8], 13.2 µM (active).

`CCCCCCCCOC(=O)c1cc(O)c(O)c(O)c1`: the result in assay [1], in assay [2], in [3], in assay [4], in [5] and in assay [7] was inactive. Also, the call in assay [8], in assay [9] and in [10] was inactive. Besides, the half-maximal activity concentration (AC50) in [6] is 6.37 µM (active).

Regarding `Cc1cccc2ccccc12`, the outcome in [1], in assay [2], in [3], in assay [4], in [5] and in assay [6] was inactive. The outcome in [7], in [8], in [9] and in assay [10] was inactive.

Regarding `OC12N=C(c3ccccc3)SC1Cc1cc(Cl)ccc12` (stereo not given), the call in assay [1], in assay [2], in assay [3], in [4], in assay [7] and in assay [8] was inactive. Moreover, the outcome in assay [9] and in assay [10] was inactive. Also, the AC50 is 2.32 µM (active) in assay [5] and 3.8 µM (active) in assay [6].

Regarding `Cc1cn([C@H]2C[C@H](N=[N+]=[N-])[C@@H](CO)O2)c(=O)[nH]c1=O`, the result in assay [1], in assay [2], in [4], in assay [5], in [6] and in [7] was inactive. The result in assay [8], in assay [9] and in assay [10] was inactive. In [3], the AC50 was 27.4 µM (active).

In the case of `Oc1ccc2ccccc2c1`, the compound was called inactive in [1], in assay [2], in assay [3], in assay [6], in assay [7] and in assay [8]. In addition, the outcome in assay [9] and in assay [10] was inactive. Besides, the concentration at half-maximal activity (AC50) is 100 µM (active) in assay [4]; 870 nM (active) and 1.98 µM (active) in assay [5].

Turning to `OCCO`, the result in [1], in assay [2], in assay [3], in assay [4], in [5] and in assay [6] was inactive. Further, the result in assay [7], in [8], in assay [9] and in [10] was inactive.

Turning to `CCOC(=O)O[C@H](C)OC(=O)c1ccc2c(c1)cc(C(=O)NC1CCN(C(C)C)CC1)n2Cc1cc(-c2ccc(Cl)s2)on1`, the compound was called inactive in assay [1], in assay [2], in assay [3], in assay [4], in assay [5] and in assay [6]. Also, the call in [7], in assay [8] and in assay [10] was inactive. Moreover, the AC50 in [9] was 42.2 µM (active).

As to `CC(C)(C)c1cc(/C=C2\SC(N)=NC2=O)cc(C(C)(C)C)c1O`, the half-maximal activity concentration (AC50) was 18.9 µM (active) in [1], 4.67 µM (active) in assay [3], 6.65 µM (active) in assay [4] and 20.2 µM (active) in assay [6]. For the same compound, the outcome in assay [2], in assay [5], in [7], in assay [8], in assay [9] and in assay [10] was inactive.

On to `COc1ccc2cc(S(=O)(=O)N[C@H](CC(=O)N[C@H](Cc3ccc(CN4[C@H](C)CCC[C@@H]4C)cc3)C(=O)N(C)C(C)C)c3ccc4c(c3)OCO4)ccc2c1`, for which the AC50 in assay [1] was 15.4 µM (active); in assay [5], 14.7 µM (active); in assay [6], 11 µM (active); in [8], 11 µM (active); in [10] it was 11 µM (active). In addition, the result in assay [2], in assay [3], in assay [4], in assay [7] and in assay [9] was inactive.

For `NCc1cccc(C2CCN(C(=O)c3ccc(C#Cc4ccccc4F)o3)CC2)c1`, the AC50 in assay [1], in assay [2], in [3] and in [6] was 11 µM (active) each time. Further, the result in assay [4], in assay [5], in [7], in assay [8], in [9] and in [10] was inactive.

For `CCCCCCCCOc1ccc(C(=O)c2ccccc2)c(O)c1`, the call in assay [1], in [2], in [3], in [4], in [6] and in [7] was inactive. The outcome in [8], in [9] and in assay [10] was inactive. In addition, in [5], the concentration at half-maximal activity (AC50) is 59.1 µM (active).

On to `CCCCCCCCCCCCO`, for which the compound was classed as inactive in [1], in [2], in [3], in assay [4], in [5] and in [6]. The result in [7], in [8], in [9] and in [10] was inactive.

Take `CCCCCCCCCC(=O)O`: the compound was classed as inactive in assay [1], in assay [2], in assay [3], in assay [4], in [6] and in assay [7]. The compound was classed as inactive in assay [8], in [9] and in assay [10].

`O=C(O)c1ccccc1C(=O)OCc1ccccc1`: the compound was classed as inactive in assay [1], in [2], in assay [3], in [4], in assay [5] and in assay [6]. Also, the compound was called inactive in assay [7], in assay [8], in assay [9] and in assay [10].

For the compound `CCN(CC)C(=O)c1cc(S(=O)(=O)Cc2ccccc2)c(N2CCC(c3ccccc3)CC2)cc1N(CC)CCN(C)C`, the compound was called inactive in assay [1], in assay [2], in assay [3], in assay [4], in assay [5] and in assay [6]. The compound was classed as inactive in [7], in assay [8], in assay [9] and in assay [10].
